Results with a measured potency or affinity are listed apart. Values without a mark were called inactive.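 How the source made its calls: active means Loss of cell signal with fitted half-effect dose at or below twice the top valid tested dose; inconclusive means Poor fit, or flat fit from -70 to -30 percent; inactive means Half-effect above limit, rising signal, or flat within 30 percent.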
Test: HEK293T cell cytotoxicity, dose response, cytotoxicity control for HIV Vif inhibitor project, cherry-picks (AID 652208);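 further: 0% = median neutral control wells and -100% = median staurosporine control wells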
Conditions: HEK293T viability, CellTiter-Glo luminescence, 24 h; series mostly up to 26 µM; activity change, negative = cytotoxicity: at the top concentration

Row | SMILES | activity change, negative = cytotoxicity
1 | O=C(Cn1ncc2c3ccccc3n(Cc3cccc(Cl)c3)c2c1=O)N1CCC2(CC1)OCCO2 | -16.2%
2 | CC(Cc1ccc(O)cc1)NCC(O)c1cc(O)cc(O)c1 (stereo unspecified) | 6.1%
3 | CC(C)CC(NC(=O)C1CCCCC1)C(=O)N1CCC2(CC1)OCCO2 (stereo unspecified) | 3.21%
4 | O=C(Cc1ccccc1)OCC(=O)c1ccc(F)cc1 | 6.43%
5 | O=C(NC1(C(F)(F)F)Oc2ccc(Cl)cc2O1)N1CCC2(CC1)OCCO2 (stereo unspecified) | -0.948%
6 | CN1CCc2nc3ccc(F)cc3c(C(N)=O)c2C1 | 4.45%

— PubChem BioAssay AID652208 (Broad Institute, 2013)
